The panel holds about 83,000 compounds, 20% with a hit somewhere; the sample as a whole holds those more often.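 Cells were grown in 96-well plates and exposed to the test compound at a single concentration for 48 hours; results are reported as percent growth, with values below 10 considered active.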 Values without a mark were called inactive. Activity calls are given as the source filed them.
Columns and labels:
Test in all cases: NCI-60 one-dose screen, 48 h (100 = growth as untreated, 0 = no growth, -100 = all killed)
Conditions in all cases: 10 µM unless noted
[1] = test system: NCI-H23 lung
[2] = test system: NCI-H226 lung
[3] = test system: NCI-H322M lung
[4] = test system: HOP-62 NSCLC
[5] = test system: NCI-H460 lung
[6] = test system: HOP-92 NSCLC
[7] = test system: NCI-H522 lung
[8] = test system: A549/ATCC NSCLC
[9] = test system: 786-0 renal
[10] = test system: COLO 205 colon

Compound	growth [1]	growth [2]	growth [3]	growth [4]	growth [5]	growth [6]	growth [7]	growth [8]	growth [9]	growth [10]
O=C(OCC(O)C(=O)NC12CC3CC(CC(C3)C1)C2)c1cccc(Br)c1 (stereo not given)	103%	97.5%	102%	96.9%	108%	90.1%	91.9%	91.9%	102%	105%
Cn1cc(-c2ccc3occ(-c4cccc(-c5ccncc5)c4)c3n2)cn1	19.5%	33.6%	34.3%	13.9%	13.5%	50.6%	-18.5% (active)	17.7%	17.7%	14.7%
Cc1[nH]c(C2CC(c3ccc(C(F)(F)F)c(F)c3)=NN2C)c(C)c1C(=O)NCC(F)(F)F (stereo not given)	95.4%	93.3%	92.7%	106%	101%	114%	88.9%	95.5%	109%	114%
O=C1/C(=C/c2cccc([N+](=O)[O-])c2)COc2ccc(O)c(O)c21	-27.4% (active)	81.5%	28.7%	-31.3% (active)	4.3% (active)	-43.1% (active)	-71.3% (active)	9.74% (active)	-87.9% (active)	-18.2% (active)
CN(C)CC1C(=O)O[C@H]2[C@H]1CC/C(COC(=O)NCc1ccc(Cn3c(=O)sn(CCCI)c3=O)cc1)=C\CC[C@@]1(C)O[C@@H]21 (stereo not given in full)	55.3%	-27.4% (active)	95.1%	83.8%	100%	-87.2% (active)	-84.3% (active)	101%	-73.2% (active)	-63% (active)
COc1ccc(C2=NN3C(C2)c2cc(Br)ccc2OC3c2ccncc2)cc1 (stereo not given)	81.8%	92.7%	76.4%	79.9%	59.4%	82.7%	60%	71.7%	92.6%	110%
COc1cc(/C=C2\CN(S(=O)(=O)c3ccc(C)cc3)C/C(=C\c3cc(CN4CCCC4)c(O)c(OC)c3)C2=O)cc(CN2CCCC2)c1O	-53.5% (active)	31.9%	10.8%	4.13% (active)	-67.4% (active)	-16.7% (active)	-36.2% (active)	21.2%	-74.7% (active)	-49.4% (active)
Nc1ncc(-c2ccc3ncnc(N4CCc5cc(F)c(Cl)cc54)c3c2)cn1	58.8%	33.6%	25.1%	28.7%	38.8%	11.5%	44.1%	28.5%	26%	51.5%
O=C(Nc1ccc(Cl)cc1)C1=NCCCCN1	92%	84.7%	83.5%	70.7%	86.3%	89.9%	82.6%	92.6%	99.9%	99.6%
CC1=NN(c2cccc(Cl)c2)C(=O)/C1=C\C=C\c1ccccc1	26.3%	3.87% (active)	112%	22.3%	101%	101%	34.4%	94.5%	35.5%	4.77% (active)
CN(C)CCOc1ccc(/C(=C(/CCCCCCCCCC[P+](c2ccccc2)(c2ccccc2)c2ccccc2)c2ccccc2)c2ccccc2)cc1	-83.2% (active)	-53.2% (active)	-96.6% (active)	-66% (active)	-79.2% (active)	-84.3% (active)	-75.1% (active)	-64.3% (active)	-76.6% (active)	-64% (active)
C=CCNc1ccc2c3c(cccc13)C(=O)N(CC=C)C2=O	96%	93.7%	102%	108%	99.9%	49.6%	99.4%	103%	101%	110%

From PubChem BioAssay (NCI)
